Data: PubChem BioAssay (EPA / NIEHS)
Where “and” joins values, the source holds several entries; their conditions need not be identical. Identical values can stand only once. Inconclusive results are not listed. Calls of active or inactive are those of the source. Rule for the calls: active = hit-call score of the fitted dose curve at least 0.9, where 1 is the maximum; inconclusive = response in the unintended direction; inactive = score below 0.9.

Legend:
[1] = molecular target: human Elastase, ELANE (gene 1991) (UniProt P08246); assay: NVS_ENZ_hElastase: NovaScreen (NVS) Enzymatic Assay for human Elastase (AID 2283153)
human Elastase, ELANE (gene 1991), sequence (P08246 whole entry, looked up): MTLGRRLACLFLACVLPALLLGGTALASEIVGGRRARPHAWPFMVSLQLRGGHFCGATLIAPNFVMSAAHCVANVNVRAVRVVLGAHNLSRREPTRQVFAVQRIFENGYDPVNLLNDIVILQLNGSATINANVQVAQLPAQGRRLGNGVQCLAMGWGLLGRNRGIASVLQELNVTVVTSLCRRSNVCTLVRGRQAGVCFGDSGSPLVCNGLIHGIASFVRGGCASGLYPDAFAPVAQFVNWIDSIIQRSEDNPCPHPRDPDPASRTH
In short: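 Concentration-response to 50 uM max, run singly for chemicals passing a threshold (e.g., 30% inhibition) in a duplicate 25 uM single-point screen. Neutrophil-derived human elastase, absorbance read-out of enzyme activity at 1.5 h; DMSO baseline.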

[2] = molecular target: human Casein Kinase 1-delta (CK1D), CSNK1D (gene 1453) (UniProt P48730); assay: NVS_ENZ_hCK1D: NovaScreen (NVS) Enzymatic Assay for human Casein Kinase 1-delta (CK1D) (AID 2283148)
human Casein Kinase 1-delta (CK1D), CSNK1D (gene 1453), sequence (P48730 whole entry, looked up): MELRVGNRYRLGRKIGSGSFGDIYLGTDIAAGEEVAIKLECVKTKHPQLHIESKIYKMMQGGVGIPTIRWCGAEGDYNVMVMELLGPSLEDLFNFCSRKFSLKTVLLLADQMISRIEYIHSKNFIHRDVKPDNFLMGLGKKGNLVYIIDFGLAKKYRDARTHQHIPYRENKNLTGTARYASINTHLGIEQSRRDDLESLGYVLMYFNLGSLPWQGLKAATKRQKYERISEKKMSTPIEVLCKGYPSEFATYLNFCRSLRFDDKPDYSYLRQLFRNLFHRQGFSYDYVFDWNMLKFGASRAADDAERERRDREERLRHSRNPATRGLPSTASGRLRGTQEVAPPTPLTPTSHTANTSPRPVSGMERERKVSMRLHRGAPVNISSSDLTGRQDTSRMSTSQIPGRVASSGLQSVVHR
In short: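 Recombinant human CK1-delta, cell-free; fluorescent substrate with electrophoretic mobility-shift separation of product, read 1 h after dosing. Single 25 uM duplicate screen, then concentration-response up to 50 uM; loss of signal vs DMSO.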

[3] = molecular target: human Esterase Plasma (ES), BCHE (gene 590) (UniProt P06276); assay: NVS_ENZ_hES: NovaScreen (NVS) Enzymatic Assay for human Esterase Plasma (ES) (AID 2283157)
human Esterase Plasma (ES), BCHE (gene 590), sequence (P06276 whole entry, looked up): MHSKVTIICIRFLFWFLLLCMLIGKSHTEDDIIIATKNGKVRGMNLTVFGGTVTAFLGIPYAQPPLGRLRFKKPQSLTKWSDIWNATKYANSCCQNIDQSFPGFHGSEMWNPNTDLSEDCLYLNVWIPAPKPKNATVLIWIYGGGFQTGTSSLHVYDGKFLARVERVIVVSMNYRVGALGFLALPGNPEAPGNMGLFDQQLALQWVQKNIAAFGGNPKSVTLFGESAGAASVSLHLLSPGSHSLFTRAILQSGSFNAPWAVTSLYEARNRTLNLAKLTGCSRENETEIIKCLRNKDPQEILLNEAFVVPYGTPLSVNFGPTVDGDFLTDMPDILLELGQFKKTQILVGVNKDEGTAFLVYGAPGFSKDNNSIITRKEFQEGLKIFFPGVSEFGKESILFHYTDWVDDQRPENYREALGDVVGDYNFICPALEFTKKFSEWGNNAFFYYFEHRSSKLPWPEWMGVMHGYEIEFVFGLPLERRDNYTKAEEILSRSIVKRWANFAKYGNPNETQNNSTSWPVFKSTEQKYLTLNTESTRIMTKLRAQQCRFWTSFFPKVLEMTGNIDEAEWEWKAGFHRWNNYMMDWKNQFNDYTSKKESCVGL
In short: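 Screening ran at 25 uM in duplicate, followed by singleton concentration series reaching 50 uM for actives. Human plasma protein, colorimetric detection, 0.25 h exposure, DMSO negative control.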

[4] = molecular target: human Caspase 8 (CASP8), CASP8 (gene 841) (UniProt Q14790); assay: NVS_ENZ_hCASP8: NovaScreen (NVS) Enzymatic Assay for human Caspase 8 (CASP8) (AID 2283146)
human Caspase 8 (CASP8), CASP8 (gene 841), sequence (Q14790 whole entry, looked up): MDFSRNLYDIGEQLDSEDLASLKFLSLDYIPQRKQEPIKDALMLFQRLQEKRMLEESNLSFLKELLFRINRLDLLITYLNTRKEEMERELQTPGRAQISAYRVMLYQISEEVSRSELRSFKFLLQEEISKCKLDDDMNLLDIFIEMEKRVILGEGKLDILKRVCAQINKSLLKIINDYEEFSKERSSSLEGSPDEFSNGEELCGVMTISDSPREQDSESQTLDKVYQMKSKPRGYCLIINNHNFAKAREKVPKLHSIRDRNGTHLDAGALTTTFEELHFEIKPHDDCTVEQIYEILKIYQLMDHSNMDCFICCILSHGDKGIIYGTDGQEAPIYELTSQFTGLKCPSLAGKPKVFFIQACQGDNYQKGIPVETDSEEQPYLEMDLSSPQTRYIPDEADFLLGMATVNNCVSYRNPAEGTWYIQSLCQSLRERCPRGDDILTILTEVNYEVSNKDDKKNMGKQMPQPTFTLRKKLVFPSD
Experimental: NVS_ENZ_hCASP8 is a biochemical, single-readout assay that uses extracted gene-proteins from E. coli in a cell-free assay. Measurements were taken 1 hour after chemical dosing in a 96-well plate.NVS_ENZ_hCASP8 is one of one assay component(s) measured or calculated from the NVS_ENZ_hCASP8 assay. It is designed to make measurements of enzyme activity, a form of enzyme reporter, as detected with fluorescence intensity signals by Fluorescence technology.Data from the assay component NVS_ENZ_hCASP8 was analyzed into 1 assay endpoint. This assay endpoint, NVS_ENZ_hCASP8, was analyzed in the positive analysis fitting direction relative to DMSO as the negative control and baseline of activity. Using a type of enzyme reporter, loss-of-signal activity can be used to understand changes in the enzymatic activity as they relate to the gene CASP8. Furthermore, this assay endpoint can be referred to as a primary readout, because this assay has produced multiple assay endpoints where this one serves a enzymatic activity function. To generalize the intended target to other relatable targets, this assay endpoint is annotated to the protease intended target family, where the subfamily is cysteine protease.
Binding assays used specific radioligands (tritiated, iodinated) with non-radioactive competitive displacement ligands in agonist or antagonist protocols (as indicated) and various reference compounds and inhibitors to titrate specific binding to receptors and transporters. Most enzyme assays (CYPs, kinases, phosphatases, proteases, HDACs) used recombinant protein and specific substrates (fluorescence mostly, some colorimetric and radioactive) and inhibitors, followed by a biochemical separation of substrate and product. All assays for the biochemical HTS were initially run in duplicate at a single concentration (10 uM for CYP450 assays and 25 uM for all others). […] Each assay was run with positive and negative controls, and concurrent controls on every plate. The follow-up (secondary) screen tested active chemical-pairs in concentration series, as well as a few additional assays not tested in the primary screen, some selected negative inactives, and several cases re-run in the concentration series for confirmatory purposes.

[5] = molecular target: human AKT serine/threonine Kinase 2 (AKT2), AKT2 (gene 208) (UniProt P31751); assay: NVS_ENZ_hAKT2: NovaScreen (NVS) Enzymatic Assay for human AKT serine/threonine Kinase 2 (AKT2) (AID 2283141)
human AKT serine/threonine Kinase 2 (AKT2), AKT2 (gene 208), sequence (P31751 whole entry, looked up): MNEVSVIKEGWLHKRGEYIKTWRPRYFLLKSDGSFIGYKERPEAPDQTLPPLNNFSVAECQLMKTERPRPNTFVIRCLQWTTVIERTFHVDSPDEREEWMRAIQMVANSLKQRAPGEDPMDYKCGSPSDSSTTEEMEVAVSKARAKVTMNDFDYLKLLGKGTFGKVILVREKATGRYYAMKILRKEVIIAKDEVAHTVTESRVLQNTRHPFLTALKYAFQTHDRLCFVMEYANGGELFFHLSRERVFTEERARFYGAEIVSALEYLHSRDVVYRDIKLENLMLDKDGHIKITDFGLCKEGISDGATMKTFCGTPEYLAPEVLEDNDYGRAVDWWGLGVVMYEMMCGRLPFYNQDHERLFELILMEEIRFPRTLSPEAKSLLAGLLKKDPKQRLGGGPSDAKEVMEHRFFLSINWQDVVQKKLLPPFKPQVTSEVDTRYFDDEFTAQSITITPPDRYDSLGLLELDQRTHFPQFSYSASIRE
In short: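 Cell-free fluorescence/electrophoretic mobility shift readout of recombinant human AKT2 activity, 1 h after chemical dosing. Duplicate primary screen at 25 uM, then singleton concentration-response up to 50 uM; loss of signal versus DMSO baseline.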

CDK2 (gene 1017) = CDK2 (gene 1017) (UniProt P24941); assay: NVS_ENZ_hCDK2: NovaScreen (NVS) Enzymatic Assay for human Cyclin-Cependent Kinase 2 (CDK2) (AID 2283144)
Experimental: (§1) NVS_ENZ_hCDK2 is a biochemical, single-readout assay that uses extracted gene-proteins in a cell-free assay. Measurements were taken 1 hour after chemical dosing in a 384-well plate.NVS_ENZ_hCDK2 is one of one assay component(s) measured or calculated from the NVS_ENZ_hCDK2 assay. It is designed to make measurements of enzyme activity, a form of enzyme reporter, as detected with fluorescence intensity signals by Fluorescence and electrophoretic mobility shift technology.Data from the assay component NVS_ENZ_hCDK2 was analyzed into 1 assay endpoint. This assay endpoint, NVS_ENZ_hCDK2, was analyzed in the positive analysis fitting direction relative to DMSO as the negative control and baseline of activity. Using a type of enzyme reporter, loss-of-signal activity can be used to understand changes in the enzymatic activity as they relate to the gene CDK2. Furthermore, this assay endpoint can be referred to as a primary readout, because this assay has produced multiple assay endpoints where this one serves a enzymatic activity function. To generalize the intended target to other relatable targets, this assay endpoint is annotated to the kinase intended target family, where the subfamily is serine/threonine kinase. […]

[6] = molecular target: human Dual Specificity Protein Phosphatase 3 (DUSP3), DUSP3 (gene 1845) (UniProt P51452); assay: NVS_ENZ_hDUSP3: NovaScreen (NVS) Enzymatic Assay for human Dual Specificity Protein Phosphatase 3 (DUSP3) (AID 2283152);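 note: phosphatase activity of recombinant human DUSP3 on a fluorogenic substrate without cells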
human Dual Specificity Protein Phosphatase 3 (DUSP3), DUSP3 (gene 1845), sequence (P51452 whole entry, looked up): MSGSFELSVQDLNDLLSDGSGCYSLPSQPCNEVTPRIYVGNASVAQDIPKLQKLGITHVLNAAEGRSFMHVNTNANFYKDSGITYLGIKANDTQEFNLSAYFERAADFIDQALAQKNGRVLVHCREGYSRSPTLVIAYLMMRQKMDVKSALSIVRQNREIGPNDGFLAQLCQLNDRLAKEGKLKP
In short: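 Cell-free fluorescence-intensity enzyme activity assay with recombinant protein and substrate; loss of signal fitted relative to DMSO baseline. Primary screen in duplicate at 25 uM, actives then run in concentration series; measured 0 h after dosing.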

[7] = molecular target: human Beta-secretase (BACE), BACE1 (gene 23621) (UniProt P56817); assay: NVS_ENZ_hBACE: NovaScreen (NVS) Enzymatic Assay for human Beta-secretase (BACE) (AID 2283140);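 note: hits are inhibitors that reduce fluorescent substrate signal versus DMSO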
human Beta-secretase (BACE), BACE1 (gene 23621), sequence (P56817 whole entry, looked up): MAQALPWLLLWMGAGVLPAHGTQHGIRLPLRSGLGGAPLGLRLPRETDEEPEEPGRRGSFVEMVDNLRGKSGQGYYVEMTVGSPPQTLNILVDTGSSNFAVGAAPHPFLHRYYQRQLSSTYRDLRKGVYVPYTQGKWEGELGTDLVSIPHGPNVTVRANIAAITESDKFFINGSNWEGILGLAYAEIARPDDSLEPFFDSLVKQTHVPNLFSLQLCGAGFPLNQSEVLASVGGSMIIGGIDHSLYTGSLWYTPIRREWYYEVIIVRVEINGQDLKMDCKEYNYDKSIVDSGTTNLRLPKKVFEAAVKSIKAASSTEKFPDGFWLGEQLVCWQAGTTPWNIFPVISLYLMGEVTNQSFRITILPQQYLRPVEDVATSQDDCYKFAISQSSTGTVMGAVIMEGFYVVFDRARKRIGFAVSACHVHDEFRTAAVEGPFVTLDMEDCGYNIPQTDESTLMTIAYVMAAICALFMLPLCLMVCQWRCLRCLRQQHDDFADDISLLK
In short: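 SF9-expressed enzyme, cell-free; fluorescent substrate readout after 1 h. Screened at 25 uM single concentration, duplicate; hits retested in concentration series. Activity relative to DMSO baseline, loss-of-signal.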

[8] = molecular target: human Caspase 4 (CASP4), CASP4 (gene 837) (UniProt P49662); assay: NVS_ENZ_hCASP4: NovaScreen (NVS) Enzymatic Assay for human Caspase 4 (CASP4) (AID 2283143)
human Caspase 4 (CASP4), CASP4 (gene 837), sequence (P49662 whole entry, looked up): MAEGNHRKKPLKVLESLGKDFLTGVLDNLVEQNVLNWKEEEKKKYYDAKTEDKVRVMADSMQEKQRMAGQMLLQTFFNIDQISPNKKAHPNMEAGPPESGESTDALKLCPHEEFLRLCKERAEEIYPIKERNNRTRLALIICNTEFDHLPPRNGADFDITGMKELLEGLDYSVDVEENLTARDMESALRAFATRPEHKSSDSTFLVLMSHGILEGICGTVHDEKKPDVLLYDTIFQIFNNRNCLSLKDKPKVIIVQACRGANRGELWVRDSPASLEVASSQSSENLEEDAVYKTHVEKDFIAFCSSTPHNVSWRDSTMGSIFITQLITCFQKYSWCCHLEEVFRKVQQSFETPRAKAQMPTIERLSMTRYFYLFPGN
In short: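 Compounds were first tested in duplicate at 25 uM, and hits were titrated singly to a 50 uM maximum. Recombinant protease from E. coli was read by fluorescence 2 h post-dose, and activity loss was fitted against the DMSO baseline.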

[9] = molecular target: human Colony Stimulating Factor 1 Receptor (CSF1R), CSF1R (gene 1436) (UniProt P07333); assay: NVS_ENZ_hCSF1R: NovaScreen (NVS) Enzymatic Assay for human Colony Stimulating Factor 1 Receptor (CSF1R) (AID 2283150)
human Colony Stimulating Factor 1 Receptor (CSF1R), CSF1R (gene 1436), sequence (P07333 whole entry, looked up): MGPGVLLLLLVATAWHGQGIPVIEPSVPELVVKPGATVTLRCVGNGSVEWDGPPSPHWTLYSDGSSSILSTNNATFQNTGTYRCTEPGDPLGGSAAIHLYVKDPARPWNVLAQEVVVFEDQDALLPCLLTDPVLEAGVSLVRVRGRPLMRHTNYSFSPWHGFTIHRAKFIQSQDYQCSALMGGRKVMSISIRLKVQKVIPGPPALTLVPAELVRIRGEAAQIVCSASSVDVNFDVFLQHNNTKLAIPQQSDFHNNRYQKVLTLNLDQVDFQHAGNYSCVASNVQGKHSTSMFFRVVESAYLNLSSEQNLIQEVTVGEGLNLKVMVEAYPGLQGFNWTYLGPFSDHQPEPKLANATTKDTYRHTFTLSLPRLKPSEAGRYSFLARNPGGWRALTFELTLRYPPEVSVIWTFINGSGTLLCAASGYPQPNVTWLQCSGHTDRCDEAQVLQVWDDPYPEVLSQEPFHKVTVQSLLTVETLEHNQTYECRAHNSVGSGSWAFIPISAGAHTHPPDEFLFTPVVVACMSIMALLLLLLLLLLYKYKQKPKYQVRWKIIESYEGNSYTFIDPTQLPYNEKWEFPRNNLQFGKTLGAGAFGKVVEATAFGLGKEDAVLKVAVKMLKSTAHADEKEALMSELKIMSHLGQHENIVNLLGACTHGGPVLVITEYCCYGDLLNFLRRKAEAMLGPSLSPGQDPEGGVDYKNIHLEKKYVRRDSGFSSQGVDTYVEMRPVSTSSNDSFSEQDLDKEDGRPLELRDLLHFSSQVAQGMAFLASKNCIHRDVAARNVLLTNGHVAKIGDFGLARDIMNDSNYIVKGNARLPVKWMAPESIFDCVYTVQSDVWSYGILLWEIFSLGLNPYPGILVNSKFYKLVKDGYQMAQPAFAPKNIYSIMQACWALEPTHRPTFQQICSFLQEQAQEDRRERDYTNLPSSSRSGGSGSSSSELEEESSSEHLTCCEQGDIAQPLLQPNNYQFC
Experimental: as §1, with “NVS_ENZ_hCSF1R” for “NVS_ENZ_hCDK2”, “plate.NVS_ENZ_hCSF1R” for “plate.NVS_ENZ_hCDK2”, “NVS_ENZ_hCSF1R,” for “NVS_ENZ_hCDK2,”, “CSF1R.” for “CDK2.”, “receptor tyrosine” for “serine/threonine”

Which AC50 [1] does the source give for `COc1cc(C(C)C)c2c(c1)S(=O)(=O)N(COc1cc(=O)n3cccc(OCCN4CCCCC4)c3n1)C2=O` here?
The AC50 was 0.0341 µM (active).

How did the outcome [2] turn out when `CCCc1ccccc1` was run?
Its outcome is “inactive”.

Which outcome [3] does the source give for `CCc1ccc(O)c(C(C)(C)C)c1` here?
The outcome was “inactive”.

For `CCCCCCCCN(C)C`, which outcome [4] is on record?
Its outcome is “inactive”.

And the outcome [3]?
The outcome was “inactive”.

For `CCCCOC(=O)c1ccccc1`, which outcome [3] is on record?
Its outcome is “inactive”.

Which AC50 [3] does the source give for `c1ccc(C(O[C@@H]2CCCN(CCc3ccc4c(c3)OCO4)C2)c2ccccc2)cc1` here?
The AC50 was 7.95 µM (active).

How did the outcome [1] turn out when `c1ccc2c(c1)-c1cccc3c1c-2cc1ccccc13` was run?
The outcome was “inactive”.

Which outcome [2] does the source give for `O=C(O)[C@H](O)[C@@H](O)C(=O)O` here?
Its outcome is “inactive”.

Which outcome [5] does the source give for `O=c1[nH]cnc2c1ncn2[C@H]1CC[C@@H](CO)O1` here?
The outcome was “inactive”.

What about the AC50 (CDK2 (gene 1017)) of the same compound?
The AC50 was 25 µM (active).

What about the outcome [2] of the same compound?
The outcome was “inactive”.

`CCCCCCOC(=O)CC(CC(=O)OCCCCCC)(OC(=O)CCC)C(=O)OCCCCCC` was tested. Which outcome [6] did it give?
The outcome was “inactive”.

What about the outcome [1] of the same compound?
The outcome was “inactive”.

For `C=CCc1cc(S(=O)(=O)c2ccc(O)c(CC=C)c2)ccc1O`, which AC50 [7] is on record?
The AC50 was 15.2 µM (active).

What about the outcome [6] of the same compound?
The outcome was “inactive”.

Which outcome [5] does the source give for `CCCC(CCC)C(=O)O` here?
The outcome was “inactive”.

And the outcome (CDK2 (gene 1017))?
The outcome was “inactive”.

What does the source list for `OCc1c[nH]c2ccccc12`?
AC50 [7]: 25 µM (active); AC50 [6]: 19.5 µM (active) and 15.4 µM (active); AC50 [3]: 15.3 µM (active) and 19.1 µM (active)

`CC[C@H](C)C(=O)O[C@H]1C[C@H](O)C=C2C=C[C@H](C)[C@H](CC[C@@H](O)C[C@@H](O)CC(=O)O)[C@H]21` was tested. Which outcome [7] did it give?
Its outcome is “inactive”.

And the outcome [4]?
The outcome was “inactive”.

How did the outcome [7] turn out when `O=C(N[C@H](CO)[C@H](O)c1ccc([N+](=O)[O-])cc1)C(Cl)Cl` was run?
Its outcome is “inactive”.

Which outcome [1] does the source give for `CCn1nc(C)c2c1C(=O)NCC(c1ccc(O)cc1)=N2` here?
The outcome was “inactive”.

What about the outcome [3] of the same compound?
The outcome was “inactive”.

What does the source list for `CCCCN1C(=O)[C@@H]([C@H](O)C2CCCCC2)NC(=O)C12CCN(Cc1ccc(Oc3ccc(C(=O)O)cc3)cc1)CC2`?
outcome [7]: inactive; AC50 [6]: 14.8 µM (active)

Which results are given for `CCCCCCCCCCCCCCCCOS(=O)(=O)O`?
AC50 [7]: 1.27 µM (active); outcome [6]: inactive; AC50 [1]: 4.2 µM (active)

How did the outcome [5] turn out when `OCCOCCOCCO` was run?
Its outcome is “inactive”.

For `S=P(N1CC1)(N1CC1)N1CC1`, which AC50 [7] is on record?
The AC50 was 22.4 µM (active).

And the AC50 [6]?
The AC50 was 20.3 µM (active) and 26.1 µM (active).

How did the outcome [6] turn out when `CCN(CC)C(=S)SSC(=S)N(CC)CC` was run?
The outcome was “inactive”.

What about the outcome [3] of the same compound?
Its outcome is “inactive”.

With `Cc1nc(-c2ccccn2)ncc1C(=O)Nn1cc(C)c2cc(F)ccc21` as the compound, how does the outcome [5] read?
The outcome was “inactive”.

With `CCCCC(CC)C(=O)OCCOCCOCCOC(=O)C(CC)CCCC` (stereo not drawn) as the compound, how does the outcome [7] read?
The outcome was “inactive”.

With `CCCCCCCC/C=C\CCCCCCCC(=O)OC[C@@H](O)[C@H]1OC[C@H](O)[C@H]1O` as the compound, how does the AC50 [7] read?
Its AC50 is 6.7 µM (active).

And the AC50 [5]?
The AC50 was 42.1 µM (active).

What about the outcome [8] of the same compound?
Its outcome is “inactive”.

How did the AC50 [8] turn out when `CC(C)CC(C)O` (stereo not drawn) was run?
The AC50 was 8.65 µM (active).

Which outcome [5] does the source give for `Cc1ccc(S(=O)(=O)NC(=O)NN2CCCCCC2)cc1` here?
The outcome was “inactive”.

With `O=C(O)c1cccc(C[C@@H]2COc3ccc(OCc4nc5cc(F)ccc5s4)cc3[C@@H]2O)c1` as the compound, how does the outcome [2] read?
The outcome was “inactive”.

Which outcome [4] does the source give for `CC(C)CCCCCCOC(=O)C1CCCCC1C(=O)OCCCCCCC(C)C` (stereo not drawn) here?
The outcome was “inactive”.

And the outcome [1]?
The outcome was “inactive”.

How did the outcome [7] turn out when `CCCCCCCCCC` was run?
Its outcome is “inactive”.

What about the outcome [6] of the same compound?
Its outcome is “inactive”.

And the outcome [3]?
The outcome was “inactive”.

How did the AC50 [8] turn out when `COc1cc2c(c(OC)c1OC)-c1ccc(OC)c(=O)cc1[C@@H](NC(C)=O)CC2` was run?
Its AC50 is 0.485 µM (active).

And the outcome [4]?
The outcome was “inactive”.

How did the outcome [8] turn out when `CC(C)C(=O)Nc1ccc([N+](=O)[O-])c(C(F)(F)F)c1` was run?
The outcome was “inactive”.

With `Cc1ncc([C@@H](CCCCCCc2ccc3c(n2)NCCC3)CC(=O)O)cn1` as the compound, how does the outcome [9] read?
Its outcome is “inactive”.
